In PubChem BioAssay:
Activity calls are given as the source filed them.

Key:
[1] = test system: PRMT1 (protein arginine N-methyltransferase 1); experiment: PRMT1 binders on small-molecule microarrays, primary screen, biochemical, small-molecule microarray, 635 nm fluorescence (AID 1088); settings: small-molecule microarray binding, higher = more signal;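 also: binding of Prmt1 protein to compounds spotted on small-molecule microarray slides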
[2] = yeast growth modulation, basal conditions, primary screen, YJM789 clinical isolate, OD600, 24 h (AID 1089);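 also: growth of clinical yeast isolate S. cerevisiae YJM 789 seeded 1000 cells per well; test concentration not given here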; settings: S. cerevisiae YJM789 growth, higher = more signal, called active from +8 up or from −8 down
[3] = fission yeast growth modulation, primary screen, strain 972, OD600, 24 h, no modulator (AID 1090);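 also: basal condition with compound alone and no growth modifier present; test concentration not given here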; settings: S. pombe 972 growth, higher = more signal, called active from +8 up or from −8 down
[4] = S. cerevisiae growth modulation with rapamycin, primary screen, strain BY4716, OD600, 96 h (AID 1091); settings: higher = more signal, called active from +8 up or from −8 down; also: test concentration not given here
[5] = target: Torsin-1A-interacting protein 2 (Homo sapiens) (UniProt Q8NFQ8); experiment: LULL1 binders on small-molecule microarray, primary screen, cell lysate, human LULL1 lysate, 635/667 nm fluorescence (AID 1092); settings: hLULL1 lysate binding, 635 nm fluorescence, higher = more signal;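 also: probe is lysate of COS7 cells overexpressing human LULL1; score merges per-feature 667 nm fluorescence with signal-to-noise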
Chain of Torsin-1A-interacting protein 2 (Homo sapiens) (Q8NFQ8 whole entry, looked up): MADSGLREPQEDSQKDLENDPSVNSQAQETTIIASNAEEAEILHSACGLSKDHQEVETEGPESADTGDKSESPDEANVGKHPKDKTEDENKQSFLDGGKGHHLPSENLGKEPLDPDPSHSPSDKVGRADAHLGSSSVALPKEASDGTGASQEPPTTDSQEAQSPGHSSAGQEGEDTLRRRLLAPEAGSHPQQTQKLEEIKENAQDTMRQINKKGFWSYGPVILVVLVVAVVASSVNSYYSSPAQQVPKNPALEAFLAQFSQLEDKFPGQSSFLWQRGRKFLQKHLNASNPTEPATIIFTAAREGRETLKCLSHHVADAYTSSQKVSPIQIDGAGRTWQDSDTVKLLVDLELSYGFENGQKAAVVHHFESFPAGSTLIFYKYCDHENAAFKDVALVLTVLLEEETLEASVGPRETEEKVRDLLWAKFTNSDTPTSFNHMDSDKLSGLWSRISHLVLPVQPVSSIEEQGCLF

[6] = E. coli growth modulation, two-sided OD650, primary screen, E. coli filamentation project, strain DRC41, 24 h (AID 1093); settings: OD650, 24 h, higher = more signal, called active from +8 up or from −8 down;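 also: MC1000 strain lacking acrAB efflux and sulA so SOS filamentation is blocked; test concentration not given here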
[7] = small-molecule microarray binders of probe aLefty2, primary screen, biochemical, biotinylated probe, 635/667 nm fluorescence (AID 1094); settings: higher = more signal;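 also: score merges spot fluorescence near 667 nm with spot signal-to-noise ratio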
[8] = test system: Noggin (protein binding on small-molecule microarray); experiment: Noggin binders on small-molecule microarray, primary screen, biochemical, 635/667 nm fluorescence (AID 1095); settings: 635 nm fluorescence, higher = more signal;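 also: score merges 667 nm feature fluorescence with signal to noise over triplicate slides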
[9] = target: Neurogenic locus notch homolog protein 3 (Homo sapiens) (UniProt Q9UM47); experiment: NOTCH3 binders on small-molecule microarray, primary screen, biochemical, 635/667 nm fluorescence (AID 1096); settings: NOTCH3 binding, 635 nm fluorescence, higher = more signal
Chain of Neurogenic locus notch homolog protein 3 (Homo sapiens) (Q9UM47 whole entry, looked up): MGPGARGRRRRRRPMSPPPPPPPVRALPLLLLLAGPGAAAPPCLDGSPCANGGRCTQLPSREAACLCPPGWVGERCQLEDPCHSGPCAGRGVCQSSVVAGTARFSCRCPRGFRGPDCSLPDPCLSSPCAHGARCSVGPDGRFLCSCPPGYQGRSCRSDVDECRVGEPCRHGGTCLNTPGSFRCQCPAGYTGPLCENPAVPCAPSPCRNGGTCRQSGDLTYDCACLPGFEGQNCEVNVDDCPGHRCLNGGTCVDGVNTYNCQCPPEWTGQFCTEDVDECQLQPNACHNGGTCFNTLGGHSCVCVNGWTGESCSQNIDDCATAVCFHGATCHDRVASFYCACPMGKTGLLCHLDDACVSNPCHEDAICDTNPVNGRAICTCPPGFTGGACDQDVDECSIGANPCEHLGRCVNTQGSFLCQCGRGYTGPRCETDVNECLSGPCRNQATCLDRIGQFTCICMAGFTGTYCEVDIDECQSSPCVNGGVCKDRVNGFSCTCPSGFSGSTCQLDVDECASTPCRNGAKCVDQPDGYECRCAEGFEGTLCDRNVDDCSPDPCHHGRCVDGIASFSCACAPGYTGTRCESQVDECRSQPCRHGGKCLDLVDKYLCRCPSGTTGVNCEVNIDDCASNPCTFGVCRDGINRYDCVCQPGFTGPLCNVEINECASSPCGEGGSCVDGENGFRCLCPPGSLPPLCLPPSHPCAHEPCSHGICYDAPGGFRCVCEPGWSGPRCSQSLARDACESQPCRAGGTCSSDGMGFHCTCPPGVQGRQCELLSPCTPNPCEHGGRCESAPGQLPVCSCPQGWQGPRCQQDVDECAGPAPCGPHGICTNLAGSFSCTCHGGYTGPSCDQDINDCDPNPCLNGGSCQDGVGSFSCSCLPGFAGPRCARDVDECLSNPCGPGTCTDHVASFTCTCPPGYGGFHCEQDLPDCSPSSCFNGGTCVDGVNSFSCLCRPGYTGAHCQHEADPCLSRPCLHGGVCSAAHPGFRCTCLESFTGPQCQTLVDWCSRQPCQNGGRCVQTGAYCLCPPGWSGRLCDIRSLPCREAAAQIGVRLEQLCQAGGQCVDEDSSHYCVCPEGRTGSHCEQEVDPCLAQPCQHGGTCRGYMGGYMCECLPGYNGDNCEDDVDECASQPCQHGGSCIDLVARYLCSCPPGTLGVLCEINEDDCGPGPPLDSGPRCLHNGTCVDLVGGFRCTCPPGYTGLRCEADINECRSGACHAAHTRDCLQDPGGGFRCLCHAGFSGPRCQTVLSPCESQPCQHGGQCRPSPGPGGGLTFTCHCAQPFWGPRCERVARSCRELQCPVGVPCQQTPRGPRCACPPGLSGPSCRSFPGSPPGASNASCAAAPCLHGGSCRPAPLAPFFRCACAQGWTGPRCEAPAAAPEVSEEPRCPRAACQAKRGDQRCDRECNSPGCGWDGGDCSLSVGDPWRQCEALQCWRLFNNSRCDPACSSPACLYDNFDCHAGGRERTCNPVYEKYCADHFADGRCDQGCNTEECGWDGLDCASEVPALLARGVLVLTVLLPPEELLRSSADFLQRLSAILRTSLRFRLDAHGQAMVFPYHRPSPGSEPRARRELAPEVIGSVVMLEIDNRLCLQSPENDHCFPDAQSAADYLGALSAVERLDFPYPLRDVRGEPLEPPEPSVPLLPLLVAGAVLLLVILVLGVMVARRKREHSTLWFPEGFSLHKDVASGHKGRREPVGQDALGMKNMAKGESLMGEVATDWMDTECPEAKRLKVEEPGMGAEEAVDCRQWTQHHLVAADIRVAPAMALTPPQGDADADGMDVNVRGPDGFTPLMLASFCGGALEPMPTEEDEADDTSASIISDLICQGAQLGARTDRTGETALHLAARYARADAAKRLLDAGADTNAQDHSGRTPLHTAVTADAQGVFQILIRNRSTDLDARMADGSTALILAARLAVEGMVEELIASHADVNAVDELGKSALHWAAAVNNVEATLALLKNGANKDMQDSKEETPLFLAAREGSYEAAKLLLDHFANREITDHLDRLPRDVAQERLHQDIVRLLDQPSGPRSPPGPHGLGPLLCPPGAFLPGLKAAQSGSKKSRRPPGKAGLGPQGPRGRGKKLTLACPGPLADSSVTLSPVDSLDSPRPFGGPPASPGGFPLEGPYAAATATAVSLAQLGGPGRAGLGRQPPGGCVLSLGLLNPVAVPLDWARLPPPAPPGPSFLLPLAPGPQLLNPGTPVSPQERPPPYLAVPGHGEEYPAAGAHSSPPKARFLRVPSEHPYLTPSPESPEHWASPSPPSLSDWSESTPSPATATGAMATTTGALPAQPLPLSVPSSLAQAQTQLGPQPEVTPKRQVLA

[10] = small-molecule microarray binders of probe aEGFR, primary screen, biochemical, biotinylated probe, 635/667 nm fluorescence (AID 1097); settings: higher = more signal;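 also: probe is a biotinylated anti-EGFR antibody binding compounds printed on slides; score combines fluorescence near 667 nm and signal to noise of each spot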
[11] = test system: Plasmodium falciparum Sir2 (PF13_0152, Sir2A); experiment: pfSir2 binders on small-molecule microarrays, primary screen, biochemical, small-molecule microarray, 635 nm fluorescence (AID 1098); settings: small-molecule microarray binding, fluorescence 635 nm; higher = more signal;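 also: score merges spot fluorescence intensity with its signal-to-noise ratio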
[12] = small-molecule microarray binders of probe aDKK1, primary screen, biochemical, biotinylated probe, 635/667 nm fluorescence (AID 1099); settings: higher = more signal;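 also: score merges 667nm spot fluorescence with signal to noise across triplicate slides; reference of the scale not given here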
[13] = small-molecule microarray binders of probe aCHRDL2, primary screen, biochemical, biotinylated probe, 635/667 nm fluorescence (AID 1100); settings: higher = more signal
[14] = splicing luciferase reporter signal modulators, primary screen, spliceosome inhibition project, cell-based, HEK293, splice +/- reporter (AID 1101); settings: luminescence, 24 h, higher = more signal, called active from +8 up or from −8 down;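 also: HEK293 cells carrying a splicing-competent luciferase reporter gene; test concentration not given here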
[15] = target: Fibroblast growth factor 10 (Homo sapiens) (UniProt O15520); experiment: FGF10 binders on small-molecule microarrays, primary screen, biochemical, small-molecule microarray, 635 nm fluorescence (AID 1102); settings: FGF10 binding, fluorescence 635 nm, higher = more signal
Chain of Fibroblast growth factor 10 (Homo sapiens) (O15520 whole entry, looked up): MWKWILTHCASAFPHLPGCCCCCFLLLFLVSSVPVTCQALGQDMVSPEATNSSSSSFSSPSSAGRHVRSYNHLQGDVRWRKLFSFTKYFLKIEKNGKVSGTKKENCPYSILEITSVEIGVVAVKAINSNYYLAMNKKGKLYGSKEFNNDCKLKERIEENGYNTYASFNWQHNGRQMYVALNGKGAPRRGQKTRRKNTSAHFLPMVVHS

[16] = test system: glycogen synthase kinase-3 (GSK3A per assay name; protocol says GSK3B); experiment: GSK3 binders on small-molecule microarrays, primary screen, biochemical, small-molecule microarray, 635 nm fluorescence, GSK3A (AID 1103); settings: small-molecule microarray binding, fluorescence 635 nm; higher = more signal; also: the record names both GSK3A and GSK3B
[17] = target: Epidermal growth factor receptor (Homo sapiens) (UniProt P00533); experiment: EGFR binders on small-molecule microarrays, primary screen, biochemical, small-molecule microarray, 635 nm fluorescence (AID 1104); settings: EGFR binding, higher = more signal;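 also: score merges 667 nm emission intensity with spot signal to noise over triplicate slides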
Chain of Epidermal growth factor receptor (Homo sapiens) (P00533 whole entry, looked up): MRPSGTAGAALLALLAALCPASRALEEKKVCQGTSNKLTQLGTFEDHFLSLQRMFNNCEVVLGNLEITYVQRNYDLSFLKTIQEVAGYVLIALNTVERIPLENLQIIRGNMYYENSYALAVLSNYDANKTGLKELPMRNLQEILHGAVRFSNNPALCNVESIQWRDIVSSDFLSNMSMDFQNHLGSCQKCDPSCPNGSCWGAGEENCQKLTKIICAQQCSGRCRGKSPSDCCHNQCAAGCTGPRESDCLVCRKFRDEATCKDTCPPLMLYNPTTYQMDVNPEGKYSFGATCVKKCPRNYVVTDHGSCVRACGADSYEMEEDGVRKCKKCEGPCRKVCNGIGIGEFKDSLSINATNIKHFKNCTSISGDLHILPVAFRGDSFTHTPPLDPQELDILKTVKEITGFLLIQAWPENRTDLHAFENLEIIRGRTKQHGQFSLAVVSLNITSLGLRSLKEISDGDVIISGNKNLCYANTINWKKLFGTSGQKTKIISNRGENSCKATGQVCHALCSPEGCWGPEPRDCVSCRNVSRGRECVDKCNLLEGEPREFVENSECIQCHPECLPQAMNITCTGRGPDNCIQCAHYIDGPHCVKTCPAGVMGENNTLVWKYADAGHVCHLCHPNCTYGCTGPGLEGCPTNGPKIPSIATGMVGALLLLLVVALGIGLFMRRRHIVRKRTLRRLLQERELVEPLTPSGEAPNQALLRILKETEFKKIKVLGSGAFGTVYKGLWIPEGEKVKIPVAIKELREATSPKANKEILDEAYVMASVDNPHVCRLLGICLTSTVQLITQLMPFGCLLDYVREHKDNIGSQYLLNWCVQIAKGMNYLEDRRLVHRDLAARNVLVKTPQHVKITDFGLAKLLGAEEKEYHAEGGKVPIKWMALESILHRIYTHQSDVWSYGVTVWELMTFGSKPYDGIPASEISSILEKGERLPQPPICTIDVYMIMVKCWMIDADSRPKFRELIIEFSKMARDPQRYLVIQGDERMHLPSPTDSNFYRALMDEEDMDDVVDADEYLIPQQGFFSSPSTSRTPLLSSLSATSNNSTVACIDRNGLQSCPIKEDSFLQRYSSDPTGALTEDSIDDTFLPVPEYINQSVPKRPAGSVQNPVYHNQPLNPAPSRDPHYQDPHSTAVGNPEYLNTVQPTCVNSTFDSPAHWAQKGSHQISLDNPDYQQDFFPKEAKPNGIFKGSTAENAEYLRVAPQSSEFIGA

[18] = target: Follistatin-related protein 3 (Homo sapiens) (UniProt O95633); experiment: FSTL3 binders on small-molecule microarrays, primary screen, biochemical, small-molecule microarray, 635 nm fluorescence (AID 1105); settings: FSTL3 binding, higher = more signal;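 also: score merges emission near 667 nm and signal to noise per printed spot across three slides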
Chain of Follistatin-related protein 3 (Homo sapiens) (O95633 whole entry, looked up): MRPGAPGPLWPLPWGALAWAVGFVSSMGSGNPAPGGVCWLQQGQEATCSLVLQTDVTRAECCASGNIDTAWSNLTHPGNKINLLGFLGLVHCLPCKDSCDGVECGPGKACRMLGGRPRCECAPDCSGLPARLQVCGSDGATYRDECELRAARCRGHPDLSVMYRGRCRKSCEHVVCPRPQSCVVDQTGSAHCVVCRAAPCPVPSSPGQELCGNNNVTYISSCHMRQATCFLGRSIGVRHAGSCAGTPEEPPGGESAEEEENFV

[19] = target: Dickkopf-related protein 1 (Homo sapiens) (UniProt O94907); experiment: DKK1 binders on small-molecule microarrays, primary screen, biochemical, small-molecule microarray, 635 nm fluorescence scan (AID 1106); settings: DKK1 binding, higher = more signal;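 also: score merges emission near 667 nm with signal to noise over three replicate slides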
Chain of Dickkopf-related protein 1 (Homo sapiens) (O94907 whole entry, looked up): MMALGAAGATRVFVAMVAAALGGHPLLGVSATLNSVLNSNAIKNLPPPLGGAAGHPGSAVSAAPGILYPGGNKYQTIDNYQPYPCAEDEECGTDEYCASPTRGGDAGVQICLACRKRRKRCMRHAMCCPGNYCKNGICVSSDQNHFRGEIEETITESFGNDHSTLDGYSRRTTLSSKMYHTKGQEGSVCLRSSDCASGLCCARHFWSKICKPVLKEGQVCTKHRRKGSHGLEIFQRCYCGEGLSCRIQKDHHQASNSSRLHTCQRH

[20] = test system: Inhibin beta A chain (activin A); experiment: INHBA (activin A) binders on microarrays, primary screen, biochemical, small-molecule microarray, 635 nm fluorescence scan (AID 1107); settings: small-molecule microarray binding, higher = more signal;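 also: mouse activin A protein probed at 4.33 µg/mL on printed slides; score merges bound-protein fluorescence near 667 nm with spot signal-to-noise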

Q: Which composite z-score [1] does the source give for `CC(C)[C@@H](OCc1ccccc1)[C@H](C)C=NO[C@H](C)c1cn([C@H](CO)Cc2ccccc2)nn1` here?
A: The composite z-score was 1.55.

Q: And the z-score [2]?
A: Its z-score is -2.33 (inactive).

Q: What about the z-score [3] of the same compound?
A: The z-score was -3.29 (inactive).

Q: What about the z-score [4] of the same compound?
A: The z-score was -1.26 (inactive).

Q: What about the composite z-score [5] of the same compound?
A: The composite z-score was 0.825.

Q: What about the z-score [6] of the same compound?
A: The z-score was -0.671 (inactive).

Q: What about the composite z-score [7] of the same compound?
A: Its composite z-score is -0.153.

Q: What about the composite z-score [8] of the same compound?
A: The composite z-score was 0.453.

Q: And the composite z-score [9]?
A: Its composite z-score is 0.712.

Q: And the composite z-score [10]?
A: The composite z-score was -0.0828.

Q: What about the composite z-score [11] of the same compound?
A: Its composite z-score is 0.45.

Q: And the composite z-score [12]?
A: Its composite z-score is -0.25.

Q: What about the composite z-score [13] of the same compound?
A: Its composite z-score is -0.566.

Q: What about the z-score [14] of the same compound?
A: Its z-score is -0.652 (inactive).

Q: What about the composite z-score [15] of the same compound?
A: The composite z-score was 0.503.

Q: What about the composite z-score [16] of the same compound?
A: Its composite z-score is 0.562.

Q: What about the composite z-score [17] of the same compound?
A: Its composite z-score is 0.173.

Q: And the composite z-score [18]?
A: The composite z-score was 0.474.

Q: What about the composite z-score [19] of the same compound?
A: Its composite z-score is 0.804.

Q: And the composite z-score [20]?
A: The composite z-score was -0.172.

Q: With `CC(C)c1ccc(NN2C(C(O)c3ccc4c(c3)OCO4)C=CC3C(=O)N(c4ccccc4)C(=O)C32)cc1` (stereo not given) as the compound, how does the composite z-score [1] read?
A: The composite z-score was 1.21.

Q: And the z-score [2]?
A: Its z-score is -0.0261 (inactive).

Q: And the z-score [3]?
A: The z-score was 0.0855 (inactive).

Q: What about the z-score [4] of the same compound?
A: The z-score was 0.599 (inactive).

Q: What about the composite z-score [5] of the same compound?
A: Its composite z-score is 3.5.

Q: What about the z-score [6] of the same compound?
A: Its z-score is 0.0026 (inactive).

Q: And the composite z-score [7]?
A: The composite z-score was 0.304.

Q: And the composite z-score [8]?
A: The composite z-score was 1.01.

Q: And the composite z-score [9]?
A: The composite z-score was 1.1.

Q: And the composite z-score [10]?
A: The composite z-score was -0.0845.

Q: What about the composite z-score [11] of the same compound?
A: The composite z-score was 1.19.

Q: And the composite z-score [12]?
A: The composite z-score was 0.521.

Q: What about the composite z-score [13] of the same compound?
A: The composite z-score was 0.944.

Q: What about the z-score [14] of the same compound?
A: Its z-score is 1.18 (inactive).

Q: What about the composite z-score [15] of the same compound?
A: The composite z-score was 0.584.

Q: What about the composite z-score [16] of the same compound?
A: Its composite z-score is 1.18.

Q: What about the composite z-score [17] of the same compound?
A: The composite z-score was 0.407.

Q: What about the composite z-score [18] of the same compound?
A: Its composite z-score is 0.886.

Q: What about the composite z-score [19] of the same compound?
A: Its composite z-score is 0.263.

Q: And the composite z-score [20]?
A: Its composite z-score is 0.581.

Q: With `CCOC(=O)NN=C1C[C@@H](O)[C@@H](O)[C@@H]2[C@@H]3C(=O)N(C4CCCCC4)C(=O)[C@@H]3CC[C@H]12` as the compound, how does the composite z-score [1] read?
A: The composite z-score was 0.314.

Q: And the z-score [2]?
A: The z-score was 0.351 (inactive).

Q: And the z-score [3]?
A: Its z-score is 0.458 (inactive).

Q: What about the z-score [4] of the same compound?
A: Its z-score is 0.529 (inactive).

Q: What about the composite z-score [5] of the same compound?
A: Its composite z-score is 0.746.

Q: And the z-score [6]?
A: The z-score was -0.931 (inactive).

Q: And the composite z-score [7]?
A: Its composite z-score is -0.139.

Q: And the composite z-score [8]?
A: The composite z-score was 0.315.

Q: And the composite z-score [9]?
A: Its composite z-score is 0.213.

Q: What about the composite z-score [10] of the same compound?
A: Its composite z-score is -0.0776.

Q: What about the composite z-score [11] of the same compound?
A: The composite z-score was 0.253.

Q: And the composite z-score [12]?
A: Its composite z-score is 0.135.

Q: And the composite z-score [13]?
A: The composite z-score was -0.0663.

Q: What about the z-score [14] of the same compound?
A: The z-score was 0.035 (inactive).

Q: And the composite z-score [15]?
A: The composite z-score was 0.38.

Q: What about the composite z-score [16] of the same compound?
A: The composite z-score was 0.518.

Q: What about the composite z-score [17] of the same compound?
A: Its composite z-score is 0.416.

Q: And the composite z-score [18]?
A: The composite z-score was 0.333.

Q: And the composite z-score [19]?
A: The composite z-score was 0.701.

Q: And the composite z-score [20]?
A: Its composite z-score is -0.341.

Q: With `CC(C)C[C@@H]1NC(=O)[C@H]2C[C@@H](C(=O)O)[C@@H](c3ccc(O)cc3)N2C1=O` as the compound, how does the composite z-score [1] read?
A: Its composite z-score is 0.879.

Q: And the z-score [2]?
A: The z-score was 0.634 (inactive).

Q: What about the z-score [3] of the same compound?
A: The z-score was -0.213 (inactive).

Q: What about the z-score [4] of the same compound?
A: Its z-score is 1.83 (inactive).

Q: What about the composite z-score [5] of the same compound?
A: Its composite z-score is 1.15.

Q: And the z-score [6]?
A: Its z-score is 0.831 (inactive).

Q: And the composite z-score [7]?
A: Its composite z-score is 0.449.

Q: And the composite z-score [8]?
A: The composite z-score was 0.4.

Q: What about the composite z-score [9] of the same compound?
A: Its composite z-score is 0.436.

Q: What about the composite z-score [10] of the same compound?
A: The composite z-score was 0.0577.

Q: And the composite z-score [11]?
A: Its composite z-score is 1.08.

Q: What about the composite z-score [12] of the same compound?
A: The composite z-score was 0.717.

Q: And the composite z-score [13]?
A: The composite z-score was 0.171.

Q: What about the z-score [14] of the same compound?
A: The z-score was -0.0559 (inactive).

Q: What about the composite z-score [15] of the same compound?
A: The composite z-score was 0.0112.

Q: And the composite z-score [16]?
A: Its composite z-score is 0.141.

Q: And the composite z-score [17]?
A: Its composite z-score is -0.284.

Q: And the composite z-score [18]?
A: The composite z-score was 0.0204.

Q: What about the composite z-score [19] of the same compound?
A: The composite z-score was 0.63.

Q: And the composite z-score [20]?
A: The composite z-score was 1.05.

Q: Which results are given for `CN1C(=O)C2C=CC(C(O)C(c3ccccc3)c3ccccc3)N(NC(=O)OC(C)(C)C)C2C1=O` (stereo not given)?
A: composite z-score [1]: 1.42; z-score [2]: -1.79 (inactive); z-score [3]: -4.38 (inactive); z-score [4]: -0.512 (inactive); composite z-score [5]: 3.35; z-score [6]: -0.805 (inactive); composite z-score [7]: 0.59; composite z-score [8]: -0.168; composite z-score [9]: 1.09; composite z-score [10]: 0.311; composite z-score [11]: 1.46; composite z-score [12]: 1.21; composite z-score [13]: 1.22; z-score [14]: 1.71 (inactive); composite z-score [15]: 1.03; composite z-score [16]: 1.12; composite z-score [17]: 0.341; composite z-score [18]: 1.24; composite z-score [19]: 0.452; composite z-score [20]: -0.109
